Bioassay records as filed in PubChem.
Only some compounds are listed: those with a hit (about 3.6% of all), similar ones and a draw of the others.
ERa coact pot = enhancers of ERα–SRC-1 coactivator binding, primary screen, biochemical, TR-FRET, ERα LBD, low estradiol | TR-FRET ERalpha-LBD/SRC-Cy5 coactivator binding, 2 h; 100 = basal binding, no effect | coactivator binding (% of control), % at 25.6 µM | actives 1.3% (n = 86,000) | AID 639, 2007; in the data active = activity above about 200%;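 also: binding measured in presence of low estradiol as agonist stimulus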
Target sequence (P03372 whole entry, looked up, the tested form may be a part): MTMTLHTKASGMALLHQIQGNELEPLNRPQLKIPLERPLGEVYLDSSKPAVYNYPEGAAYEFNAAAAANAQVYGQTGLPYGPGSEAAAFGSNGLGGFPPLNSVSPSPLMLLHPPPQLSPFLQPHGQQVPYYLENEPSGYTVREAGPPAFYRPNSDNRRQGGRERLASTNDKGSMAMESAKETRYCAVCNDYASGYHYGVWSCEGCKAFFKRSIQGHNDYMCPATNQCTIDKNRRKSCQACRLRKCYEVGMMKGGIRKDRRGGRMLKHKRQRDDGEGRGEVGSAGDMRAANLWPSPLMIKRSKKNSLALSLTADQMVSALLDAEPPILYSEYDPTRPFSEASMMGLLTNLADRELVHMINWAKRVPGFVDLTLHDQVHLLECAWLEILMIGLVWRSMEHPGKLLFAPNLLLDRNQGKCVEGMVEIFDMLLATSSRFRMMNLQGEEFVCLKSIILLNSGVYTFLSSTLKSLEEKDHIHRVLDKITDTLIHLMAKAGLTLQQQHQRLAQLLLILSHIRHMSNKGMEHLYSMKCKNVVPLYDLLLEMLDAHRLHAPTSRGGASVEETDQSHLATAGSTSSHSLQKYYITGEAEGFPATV
IL1B NFkB inh = inhibitors of IL-1B driven NFkB p65 nuclear import, primary screen, imaging, HUVEC, IL-1B stimulus, high-content imaging. HUVEC IL-1B NFkB p65 nuclear translocation imaging. inhibition, % at 2 µM. actives 0.43% (n = 94,000);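 active = inhibition above about 30% together with a positive call from visual inspection of the well image, limit read from the data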;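 also: nuclear over cytoplasmic p65 intensity ratio measured by imaging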
ERa coact inh = ERα–SRC-1 coactivator interaction inhibitors, primary screen, biochemical, TR-FRET, ERα LBD, estradiol-bound. TR-FRET ER-alpha LBD / SRC-1 peptide. inhibition, % at 25.6 µM. actives 1.7% (n = 86,000); in the data active = inhibition above about 50%
HUVEC tox IL1B = cytotoxicity in IL-1B stimulated HUVEC, primary screen, cytotoxicity control for IL-1B NFkB translocation project, imaging, Hoechst nuclear count, IL-1B stimulus; cell count reduction, % at 2 µM; HUVEC cell count loss; actives 0.41% (n = 94,000);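 active = cell count reduction more than 3 SD above the screen-wide mean, cut at about 70% in these data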
NFkB transloc pot = enhancers of NFkB p65 translocation in HUVEC – imaging, IL-1B stimulus, high-content imaging, primary screen; HUVEC IL-1B NFkB p65 nuclear translocation imaging; activation, % at 2 µM; actives 0.3% (n = 94,000); AID 819, 2007;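 active = activation above 40%, about the mean plus 3 SD, also judged a hit on visual image review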;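 also: percent activation is computed from the nuclear over cytoplasmic p65 intensity ratio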
ERb SRC1 inh = inhibitors of ERβ-SRC1 coactivator interaction, primary screen, biochemical, TR-FRET, ERβ LBD, SRC-1 peptide. Estrogen receptor beta (Homo sapiens), Q92731. TR-FRET ER-beta LBD / SRC1-Cy5 peptide binding; receptor agonist-loaded with 1 µM estradiol. inhibition, % at 25.6 µM. actives 1.3% (n = 86,000);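 active = compounds whose percent inhibition of the receptor-coactivator binding signal exceeds about 50% in the single-dose screen, limit read from the data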
Each line names hits and unclear results; the compound was inactive in the other large screens; [ ] = remark or other dose.

CCC(Sc1nc2ccccc2c(=O)n1CC1CCCO1)C(=O)NCc1cccnc1 (stereo unspecified)	none
O=C(NC1CCN(Cc2ccccc2)CC1)C1CCCN(S(=O)(=O)c2cccc3nonc23)C1 (stereo unspecified)	IL1B NFkB inh 46.4
CC(C)c1nnc(NC(=O)CSc2ccccc2)s1	none
CN(CC(=O)Nc1sccc1C#N)C1CCCCC1	ERa coact inh 79.2[fluorescence artefact?], ERb SRC1 inh 60.1[fluorescence artefact?]
O=C(CSc1ccc2nnc(-c3ccccc3)n2n1)N1CCN(c2ccccc2)CC1	none
C=CCN(CC=C)S(=O)(=O)c1ccc2nsnc2c1	none (no result: IL1B NFkB inh, HUVEC tox IL1B, NFkB transloc pot)
C=CCn1c(=O)c2ccccc2n2c(SCc3nnc(-c4ccccc4Br)o3)nnc12	ERa coact inh 52[fluorescence artefact?] (no result: IL1B NFkB inh, HUVEC tox IL1B, NFkB transloc pot)
CCc1cc2c(=O)c(-n3cnc4ccccc43)coc2cc1O	none
CCOC(=O)Cc1csc(NC(=O)c2ccc(Br)s2)n1	HUVEC tox IL1B 89
Cc1ccn2c(NC(=O)c3ccco3)c(-c3ccccc3)nc2c1	none
O=C(CN1CCN(Cc2ccc(Cl)cc2)C1=O)NCCN1CCCC1	none (no result: IL1B NFkB inh, HUVEC tox IL1B, NFkB transloc pot)
CCN(CC)CCN1C(=O)c2ccccc2NC1c1ccc(C)cc1 (stereo unspecified)	none
COc1ccc(N2CCN(C(=O)COc3ccccc3)CC2)cc1	none
O=C(Nc1ccc2oc(-c3ccccc3)nc2c1)c1ccccc1F	none
Nc1ccc2nc(-c3cccs3)[nH]c2c1	ERb SRC1 inh 56.3[fluorescence artefact?]
O=C(Cn1ncn2c(cc3ccccc32)c1=O)NCc1ccco1	ERa coact inh 57[fluorescence artefact?]
Cc1ccc(-c2noc(CCC(=O)Nc3ccc(C)cn3)n2)cc1	ERa coact pot 253
COc1ccc2c(c1)c(=O)oc1cc(OCC(=O)NC3CCCCC3)ccc12	ERa coact inh 71, ERb SRC1 inh 72
C=CCNCc1cccn1-c1ccccc1	none
Cc1cccc(NC(=O)CCn2ccnc2C)c1	none
COc1cc2c(cc1NC(=O)c1ccncc1)oc1ccccc12	none
COc1cc(C(=O)Nc2cccc(-c3nc4cc(C)ccc4o3)c2C)cc(OC)c1OC	none
Cc1ccc(-c2nn(-c3ccccc3)cc2CN(Cc2ccccc2)C(=O)c2ccco2)o1	NFkB transloc pot 46
CC(C)Cn1c(N)c(C(=O)CSc2nc3ccccc3n2C)c(=O)n(C)c1=O	none (no result: ERa coact pot, ERa coact inh, ERb SRC1 inh)
O=S(=O)(NCc1csc(-c2cccnc2)n1)c1cccs1	ERa coact inh 71.2 (no result: IL1B NFkB inh, HUVEC tox IL1B, NFkB transloc pot)
CCOC(=O)Cc1csc(NC(=O)c2cccs2)n1	none (no result: IL1B NFkB inh, HUVEC tox IL1B, NFkB transloc pot)
Cc1ccccc1-c1nnc2s/c(=C\c3ccc(N(C)C)cc3)c(=O)n12	none (no result: IL1B NFkB inh, HUVEC tox IL1B, NFkB transloc pot)
O=C(COC(=O)c1cc(-c2cccs2)nc2ccccc12)NCc1ccco1	ERa coact inh 65.2[fluorescence artefact?]
Cn1c(N2CCC(C(N)=O)CC2)nc2c1c(=O)n(Cc1ccc(Br)cc1)c(=O)n2C	none
CC(C)CCNC(=O)COc1ccc2c3c(c(=O)oc2c1)CCC3	ERa coact pot 352
O=C(c1ccc(N2CCCC2=O)cc1)N1CCN(c2ccccc2)CC1	NFkB transloc pot 44
Cc1csc(NC(=O)c2ccccc2[N+](=O)[O-])n1	none (no result: ERa coact pot, ERa coact inh, ERb SRC1 inh)
Cc1noc(NS(=O)(=O)c2ccc(NC(=O)CSc3nc4c(cc3C#N)CCC4)cc2)c1C	NFkB transloc pot 67.6 (no result: ERa coact pot, ERa coact inh, ERb SRC1 inh)
Cc1ccc(-c2nnc(SCC(=O)Nc3ccc4c(c3)oc3ccccc34)n2C)c(Cl)c1	none
CCOC(=O)C1C(c2ccc3c(c2)OCO3)NC(=O)NC1(O)C(F)(F)F (stereo unspecified)	none
Cc1ccc(-c2nn(C)c(=O)c3ccccc23)cc1CNC(=O)Cn1nc(-c2ccccc2)c2ccccc2c1=O	ERa coact inh 67.5[fluorescence artefact?]
Cc1onc(-c2c(F)cccc2Cl)c1C(=O)OCC(=O)NCc1ccco1	ERa coact inh 51.7
Nc1nnc(CCOc2ccccc2Cl)s1	IL1B NFkB inh 61.2
COc1cccc(-n2nnnc2SCC(=O)Nc2ccc(C(C)=O)cc2)c1	ERa coact pot 332
COCCNC(=O)C(c1ccc(C)o1)N(C(=O)c1snc(C(N)=O)c1N)c1cc(C)cc(C)c1 (stereo unspecified)	ERb SRC1 inh 99[fluorescence artefact?]
Cc1cccc(N2C(=O)c3cccc4c(N(C)CCO)ccc(c34)C2=O)c1	none
Cc1[nH]nc2c1C1(CCC(c3ccccc3)CC1)C(C#N)=C(N)O2 (stereo unspecified)	HUVEC tox IL1B 86
CCOc1ccc2nc3c(cc2c1)CN(CCOC)C(=NCCOC)S3	ERa coact pot 483[fluorescence artefact?]
CCOC(=O)c1c(C)[nH]c2cc(Br)c(O)cc12	none (no result: IL1B NFkB inh, HUVEC tox IL1B, NFkB transloc pot)
Nc1ccc2nc(-c3ccccc3)[nH]c2c1	ERa coact inh 82.0[fluorescence artefact?]
Cn1c(SCC(=O)Nc2cccc(Br)c2)nnc1-c1cc2ccccc2o1	ERa coact pot 631[fluorescence artefact?]
COc1ccc(C(=O)CSc2nc3nc(C)cc(C)c3c(=O)[nH]2)cc1OC	none
COCCOC(=O)c1[nH]c2c(c1C)C(=O)CC(c1ccccc1)C2 (stereo unspecified)	none
Cc1ccc(CCN2CC(C(=O)NCCCN3CCCCCC3)CC2=O)cc1 (stereo unspecified)	ERa coact pot 917.2[fluorescence artefact?], ERb SRC1 inh 57.6[fluorescence artefact?]
O=C(NCC1CCCO1)c1onc(CSc2cccc3ccccc23)c1C(=O)O (stereo unspecified)	none (no result: ERa coact pot, ERa coact inh, ERb SRC1 inh)
CC1CCN(CCNC(=O)C2CCCN(S(=O)(=O)c3cccc4nonc34)C2)CC1 (stereo unspecified)	none
CCOc1cccc2sc(NC(=O)c3ccc(Br)s3)nc12	ERa coact pot 433[fluorescence artefact?]
Cc1ccc(Nc2cc(C)nn2-c2nc(C)cc(C)n2)cc1	none
Cn1c(=O)oc2cc(S(=O)(=O)Nc3ccc4c(c3)OCCO4)ccc21	IL1B NFkB inh 97.7, HUVEC tox IL1B 91.9
COc1ccc2[nH]c(=O)c(CN(C3CCCCC3)C(c3nnnn3Cc3ccco3)C(C)C)cc2c1 (stereo unspecified)	ERa coact pot 201.3
O=C(c1c(F)cccc1F)N(Cc1ccccn1)C1CCCC1	none
Cc1c(C(=O)OCCOC(C)C)[nH]c2c1C(=O)CC(c1ccco1)C2 (stereo unspecified)	none (no result: IL1B NFkB inh, HUVEC tox IL1B, NFkB transloc pot)
CCOC(=O)c1[nH]c(CSc2nnnn2-c2ccccc2C)c(C(=O)OCC)c1C	none (no result: IL1B NFkB inh, HUVEC tox IL1B, NFkB transloc pot)
